Screening results as filed in PubChem BioAssay.
Compounds with a hit are over-represented: about 4.1% of the library has one in this group of screens.
hgDAF12 agonist: activates the H. glycines DAF-12 receptor ligand-binding domain; HEK293 GAL4-hgDAF12 UAS-luciferase reporter, agonist luminescence; normalized to butyrate control; hit rate 1.8% among 370,000; activation, % at 6.8 µM; AID 687014;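 active = activation above a cutoff set at the mean of all screened compounds plus 3 SD, cut at about 10% in these data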;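 also: 0% = DMSO wells and 100% = sodium butyrate wells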
hcDAF12 agonist: H. contortus DAF-12 activation, primary screen. HEK293 hcDAF-12 lit1-tk-luc reporter, luminescence; 0% DMSO, 100% Δ7-dafachronic acid. activation, % at 6.8 µM. hit rate 1.4% among 370,000. AID 652067;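 active = activation above the mean of all tested compounds plus 3 SD, cut at about 5.5% in these data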;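 also: 100% = response to 3 µM Δ7-dafachronic acid high control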
DAX1 inh-1: inhibitors of DAX1 repression of SF-1 activated StAR promoter; HEK293T StAR-luciferase reporter, SF-1/DAX-1 repression relief; inhibition, % at 6.8 µM; hit rate 1.1% among 370,000; AID 652010;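 active = inhibition above the mean over all tested compounds plus 3 SD, cut at about 3.6% in these data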;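 also: 0% = DAX-1 cells with DMSO and 100% = cells lacking DAX-1 with DMSO; higher inhibition means more luminescence from relief of DAX-1 repression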
DAX1 inh-2: NR0B1 (DAX1) inhibition; P51843; hit rate 0.99% among 340,000; HEK293 Gal4-DAX1 luciferase reporter, luminescence; AID 504766; inhibition, % at 6.75 µM;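 active = inhibition above the mean over all tested compounds plus 3 SD, cut at about 4.2% in these data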;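 also: 0% = DAX1-transfected cells with DMSO and 100% = empty-vector control cells with DMSO; inhibition shows as a rise in luminescence from relieved DAX1 repression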
Target sequence (P51843 207-470 limits assumed): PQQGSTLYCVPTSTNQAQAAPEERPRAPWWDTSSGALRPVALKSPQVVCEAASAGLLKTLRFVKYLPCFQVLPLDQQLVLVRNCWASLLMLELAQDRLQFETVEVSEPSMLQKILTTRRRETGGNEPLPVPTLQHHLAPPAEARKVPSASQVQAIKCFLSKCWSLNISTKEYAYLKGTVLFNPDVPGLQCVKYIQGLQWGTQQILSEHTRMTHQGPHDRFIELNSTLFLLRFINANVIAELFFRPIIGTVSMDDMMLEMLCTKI
ssDAF-12 act: activators of S. stercoralis DAF-12 nuclear receptor. HEK293 ssDAF-12/GRIP1 lit1-tk-luc reporter, luminescence; % of 3 µM dafachronic acid response. activation, % at 6.8 µM. hit rate 1% among 370,000;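 active = activation above the mean over all tested compounds plus 3 SD, cut at about 0.9% in these data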;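 also: 0% = DMSO-only wells and 100% = 3 µM delta7-dafachronic acid wells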
LXR ag: LXR-beta agonism as hcDAF-12 counter-screen. shares compounds with hcDAF12 agonist. HEK293 Gal4-LXR tk-luc reporter, luminescence, 24 h; normalized: DMSO 0%, positive control 100%. activation, % at 6.8 µM. 3,400 tested, under 10 active. AID 743027;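 active = mean percent activation of the reporter above a cutoff set as the average over tested compounds plus their standard deviation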
hcDAF12 conf: confirmation of H. contortus DAF-12 agonists; shares compounds with hcDAF12 agonist; HEK293 hcDAF-12 lit1-tk-luc reporter, luminescence; % of Δ7-dafachronic acid response; activation, % at 6.8 µM; hit rate 61% among 3,400;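 active = mean activation across triplicate tests above the threshold derived from the earlier primary screen, cut at about 5.5% in these data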;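 also: 0% = DMSO only wells and 100% = 3 µM Δ7-dafachronic acid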
hgDAF12 ag: confirmation of H. glycines DAF-12 agonists; HEK293 GAL4-hgDAF12 luciferase reporter, agonist mode; percent of butyrate response; shares compounds with hgDAF12 agonist; hit rate 80% among 3,300; activation, % at 6.8 µM;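 active = mean activation over triplicate wells above the hit cutoff derived from the earlier primary screen, cut at about 11% in these data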;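 also: 0% = DMSO low control and 100% = 2 mM sodium butyrate high control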
LXR ag 2: counter-screen for DAF-12 agonists: agonists of human LXR-beta. HEK293 Gal4-LXR luciferase reporter, 24 h. shares compounds with hgDAF12 agonist. activation, % at 6.8 µM. 3,300 tested, under 10 active;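 active = mean activation of the triplicate above a set limit carried over from the primary screen, none filed active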
* hit, by the source's call; . = no result given; ! = not confirmed by another sample.

SMILES	hgDAF12 agonist	hcDAF12 agonist	DAX1 inh-1	DAX1 inh-2	ssDAF-12 act	LXR ag	hcDAF12 conf	hgDAF12 ag	LXR ag 2
Cc1ccc(C2=N/C(=C/N3CCOCC3)C(=O)O2)cc1	8	1	2	-1	-1	.	.	.	.
O=[N+]([O-])c1ccc(N2CCN(c3ccccc3O)CC2)c(Cl)c1	4	-1	-1	-1	-2	.	.	.	.
Cc1[nH]c2ccccc2c1/C=C/c1nc2ccccc2c(=O)[nH]1	14*	6.9*	4.4*	2	0	1	5.8*	18*	1
COc1ccc2ccccc2c1/C=N/Nc1ccc(Cl)c(C(=O)O)c1	-2	0	0	2	-1	.	.	.	.
COC(=O)C1CN(Cc2cn(Cc3ccc(OC)cc3)nn2)CCS(=O)(=O)N1Cc1ccc(F)cc1 (stereo not given)	-1	0	-1	.	-1	.	.	.	.
COc1ccc(C2c3[nH]c4ccccc4c3C[C@H]3C(=O)N(c4ccccc4C(=O)N4CCC[C@@H]4C(=O)O)C(=O)N23)cc1 (stereo not given in full)	2	3	1	-1	0	.	.	.	.
CC(C)(C)c1ccc(S(=O)(=O)N2CCCC2C(=O)N2CCN(c3ccccc3)CC2)cc1 (stereo not given)	0	-4	-1	.	0	.	.	.	.
NC(=O)c1sc2nc(-c3ccco3)ccc2c1N	3	0	1	0	-1	.	.	.	.
N#Cc1ccc(C(=O)Nc2ccc3ccccc3c2)cc1	20*	7.9*	1	-1	1	1	5	22*	1
Cc1cc(/C(N)=N/OC(=O)c2ccccc2Cl)no1	14*	13*	3	.	1.2*	2	9.6*	17*	1
COC1=C/C(=C/c2c(O)c(C#N)c3ccccn23)C=CC1=O	14*	11*	2	4	0.9*	0	4	11*	0
CN(C)/C=N/N(C)c1ncccc1[N+](=O)[O-]	-1	0	0	-1	-1	.	.	.	.
c1ccc(-n2c(SCc3cccc4ccccc34)nnc2-c2ccccn2)cc1	-2	-4	-2	.	-1	.	.	.	.
COCCN1CN(S(=O)(=O)c2ccccc2)c2nc3ccccc3nc21	0	-1	-1	0	-1	.	.	.	.
O=C(Nc1ccc(Cl)cc1)Nc1cccc2nsnc12	15*	12*	1	2	1.3*	1	11*	20*	1
COc1ccc(OC)c(C(=O)CSc2nnc(SCc3cccc4ccccc34)s2)c1	-1	-1	0	.	-2	.	.	.	.
Cc1ccc(Nc2nc3ccccc3s2)c(C)c1	21*	9.1*	4	0	1.2*	2	9.6*	22*	1
Clc1ccc2nc3c4ccccc4cnn3c2c1	19*	18*	3	3	1.1*	2	17*	22*	1
COC(=O)c1ccccc1NC(=O)Nc1cc(C(C)(C)C)on1	5	0	3	1	0	.	.	.	.
O=C(N/N=C/c1c[nH]c2ccccc12)c1cccs1	14*	6.9*	1	.	1.7*	1	6.4*	11*	0
CC(C)[Si]1(C(C)C)OCC2OC(n3cnc4c(N)ncnc43)C(N)C2O[Si](C(C)C)(C(C)C)O1 (stereo not given)	1	-1	0	-1	-1	.	.	.	.
N/C(=N\OC(=O)c1ccccc1Cl)c1cccnc1	15*	9.7*	3	1	1.9*	1	6.4*	14*	1
N/C(=N\OC(=O)c1cc(Cl)ccc1Cl)c1ccccn1	18*	17*	3	-1	2.2*	2	16*	21*	1
Cc1ccccc1NC(=O)c1cc2ccccc2o1	14*	7.7*	2	3	0	1	9.2*	16*	1
Cc1occc1C(=O)Nc1cccc2ccccc12	17*	6.7*	3.8*	4	1.1*	1	5.9*	21*	1
SMILES	hgDAF12 agonist	hcDAF12 agonist	DAX1 inh-1	DAX1 inh-2	ssDAF-12 act	LXR ag	hcDAF12 conf	hgDAF12 ag	LXR ag 2
CSc1ccc(CN(C)CC(=O)NC(=O)NCCC2=CCCCC2)cc1	-1	2	0	1	-2	.	.	.	.
Cc1ccc(N2CCN(/N=C/C(Cl)=C/c3ccccc3)CC2)cc1	-2	0	0	0	-1	.	.	.	.
COc1ccc(C=NNC(=O)Cc2cc(=O)[nH][nH]2)c(OC)c1	-3	2	-1	.	-1	.	.	.	.
O=C(/C=C/Nc1ccccc1)c1ccc(Cl)cc1Cl	15*	8.0*	3	4	1.1*	1	5	26*	1
Cc1cc(NC(=O)CCC(=O)N(Cc2ccco2)C2(C(=O)NC3CCCCC3)CCCC(C)C2)no1 (stereo not given)	0	-3	0	0	-1	.	.	.	.
Cc1ccc(NC(=O)c2ccoc2C)cc1C	14*	6.9*	3	0	0	1	5	12*	0
O=C(Nc1cccc(-c2nc3ncccc3o2)c1)c1cc2ccccc2o1	-1	-2	-1	-2	-1	.	.	.	.
O=[N+]([O-])c1ccccc1-c1nc(-c2ccc(Br)o2)no1	21*	15*	4.5*	3	2.8*	1	8.6*	18*	1
C[C@H](CO)N1C[C@H](C)[C@@H](CN(C)C(=O)Nc2ccccc2)Oc2ccc(NC(=O)Nc3ccccc3)cc2C1=O	0	-2	-1	1	-1	.	.	.	.
CCCCC[C@H](C)N1C[C@@H](COCc2ccccc2)Oc2cc(N3CCC[C@H]3COC)ccc2S1(=O)=O	2	0	0	.	0	.	.	.	.
O=C(Nc1ccc(-c2nc3ccccc3o2)cc1)C1CCCO1 (stereo not given)	15*	9.7*	3	0	1.1*	2	7.6*	21*	1
O=C(NC(=S)Nc1cnc2ccccc2c1)c1ccccc1	21*	7.4*	4.2*	5.9*	1.9*	1	6.6*	13*	1
Cc1ccccc1N=C1Nc2ccccc2N[C@]12C[C@H]1CCC(=O)N3CC[C@@H](C2)[C@@H]13	2	3	1	0	0	.	.	.	.
CCCCN(C)C(=O)CSc1nnc(-c2cccnc2)n1C1CCCCC1	-4	-2	1	.	-1	.	.	.	.
O=C(Nc1ccccc1)c1cc2ccc3ccccc3c2s1	15*	12*	1	4.4*	2.8*	1	9.8*	16*	1
O=C(/C=C/c1ccccc1)C1=C(O)C(=O)N(CCO)C1c1ccccc1[N+](=O)[O-] (stereo not given)	3	4	1	-1	1	.	.	.	.
